Screen size: about 1,400 compounds; about 350 (25%) were called active. Inconclusive results (about 2%) are left out. No rule for the calls is given here. Only a sample is shown. Entries with a potency or affinity are not part of this list.
Assay: inhibitors of Clostridioides difficile proliferation – 4-point retest, confirmation (AID 1224921);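 also: plate controls were DMSO wells for no effect and levofloxacin 16 µg/mL wells for full effect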
Conditions: Clostridioides difficile clinical isolate growth, OD600, 24 h, hits give low values; at 30 µM unless noted

Max activity, inactive:
CO[C@H]1CN(C)C(=O)c2cc(NC(=O)C3CCC3)ccc2OC[C@H](C)N(Cc2ccc(F)cc2)C[C@H]1C 14.5%
COc1ccc(-c2ccc([C@H]3[C@H](C#N)N(C(=O)NC4CCCCC4)[C@H]3CO)cc2)cc1 32.4%
C[C@@H]1CN([C@H](C)CO)C(=O)c2cc(NC(=O)Nc3ccc(F)cc3)ccc2O[C@@H](C)CCCCO[C@H]1CN(C)Cc1ccc2c(c1)OCO2 -9.48%
C[C@H](CO)N1C[C@H](C)[C@H](CN(C)Cc2ccc3c(c2)OCO3)OCCCC[C@H](C)Oc2ccc(NC(=O)Nc3ccc(C(F)(F)F)cc3)cc2C1=O 31.6% [at 0.5 µM]
C[C@H](CO)N1C[C@H](C)[C@H](CN(C)Cc2ccc3c(c2)OCO3)OCCCC[C@H](C)Oc2ccc(NC(=O)Nc3ccc(F)cc3)cc2C1=O -7.04% [at 0.5 µM]
C[C@@H]1CN([C@H](C)CO)C(=O)c2cc(NC(=O)Nc3ccc(C(F)(F)F)cc3)ccc2O[C@@H](C)CCCCO[C@@H]1CN(C)Cc1ccc2c(c1)OCO2 29.4% [at 1.95 µM]
C[C@@H]1CCCCO[C@H](CN(C)Cc2ccc3c(c2)OCO3)[C@H](C)CN([C@@H](C)CO)C(=O)c2cc(NC(=O)Nc3ccc(F)cc3)ccc2O1 23.7%
C[C@@H]1CCCCO[C@H](CN(C)Cc2ccc3c(c2)OCO3)[C@@H](C)CN([C@H](C)CO)C(=O)c2cc(NC(=O)Nc3ccc(C(F)(F)F)cc3)ccc2O1 15.4% [at 1.95 µM]
CC(C)CC#Cc1ccc2c(c1)O[C@@H](CN(C)CC1CCOCC1)[C@H](C)CN([C@@H](C)CO)S2(=O)=O 17.9%
CO[C@@H]1CN(C)C(=O)c2ccc(NC(=O)c3nc4ccccc4s3)cc2OC[C@@H](C)N(Cc2cccnc2)C[C@H]1C 33.1%
CC(C)CC#Cc1ccc2c(c1)O[C@H](CN(C)Cc1ccccc1F)[C@H](C)CN([C@H](C)CO)S2(=O)=O 28.2%
COc1ccccc1S(=O)(=O)N(C)C[C@H]1OCc2ccccc2-c2c(n(C)c3ccccc23)C(=O)N([C@@H](C)CO)C[C@H]1C 11.5%
C[C@@H]1CN([C@H](C)CO)S(=O)(=O)c2ccc(-c3ccccc3)cc2O[C@H]1CN(C)Cc1cccnc1 46%
CN1CCN(C(=O)C[C@@H]2C[C@@H]3c4cc(NC(=O)Nc5ccc(C(F)(F)F)cc5)ccc4O[C@@H]3[C@H](CO)O2)CC1 30.1%
Cc1ccccc1-c1ccc2c(c1)O[C@@H](CN(C)Cc1ccncc1)[C@H](C)CN([C@@H](C)CO)S2(=O)=O 33.1%

From PubChem BioAssay AID1224921 (Broad Institute, 2016)
